TcdB inh: blocks C. difficile toxin B glycohydrolase activity; P18177; TcdB glycohydrolase enzymatic assay, plate reader; inhibition, % at 9.99 µM; 350,000 compounds, 0.24% hits; AID 652162
PrPC surface inh: cell surface PrPC inhibition, primary TR-FRET screen. P04156. TR-FRET read-out. inhibition, % at 13.8 µM. 370,000 compounds, 0.43% hits; in the data active = inhibition above about 24%; also: 0% = median of the test wells and 100% = reference compound wells
GDH-TPI counter-1: GDH-TPI coupled enzyme inhibition counter-screen; GDH-TPI coupled enzyme counterscreen, NADH absorbance; inhibition, % at 4.8 µM; 360,000 compounds, 1.2% hits; in the data active = inhibition above about 30%;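 also: 0% = DMSO wells and 100% = wells lacking the enzyme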
FBA Mtb inh: inhibitors of M. tuberculosis fructose-bisphosphate aldolase | AID 588726 | P9WQA3 | purified M. tuberculosis FBA, fluorescence read-out | 360,000 compounds, 2.3% hits | inhibition, % at 1 µM; in the data active = inhibition above about 27%;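 also: 0% = vehicle and 100% = reference inhibitor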
Yp Topo-I inh: inhibitors of Yersinia pestis topoisomerase I | Y. pestis Topo-I cleavage product accumulation, plate reader | activity, % at 10 µM | 360,000 compounds, 0.064% hits; in the data active = activity above about 50%, passing the limit was not always enough
Mtb FBA inh conf: confirmation of M. tuberculosis fructose-bisphosphate aldolase inhibitors. AID 651616. shares compounds with FBA Mtb inh. 5,600 compounds, 78% hits. purified M. tuberculosis FBA, fluorescence read-out. inhibition, % at 1 µM; in the data active = inhibition above about 27%;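 also: 0% = vehicle wells and 100% = reference inhibitor wells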
GDH-TPI counter-2: inhibits GDH-TPI coupling enzymes, flagging Mtb FBA hits. shares compounds with FBA Mtb inh. GDH-TPI coupled enzyme counterscreen, fluorescence. inhibition, % at 1 µM. 5,600 compounds, 81% hits. AID 652141
GDH-TPI dose: inhibits GDH-TPI coupling enzymes in dose response | shares compounds with FBA Mtb inh | AID 652145 | IC50, µM | GDH-TPI coupled enzyme assay, fluorescence, artifact counterscreen | 170 compounds, 79% hits; call rule not given here
* = called active by the depositor; / = not tested or not shown; + = active, no number; ! = not confirmed by another sample. Compounds with a hit are over-represented: about 3.2% of the library has one in this group of screens. Rule as the data show it, unless noted: active = inhibition above about 10%; inactive = the rest.

SMILES | TcdB inh | PrPC surface inh | GDH-TPI counter-1 | FBA Mtb inh | Yp Topo-I inh | Mtb FBA inh conf | GDH-TPI counter-2 | others
O=C(Nc1ccc2c(c1)OCO2)N[C@@H]1CC[C@H](CCNC(=O)C2CCCCC2)O[C@H]1CO | 1 | / | / | / | / | / | /
O=C(C[C@@H]1CC[C@@H]2[C@H](COC[C@H](O)CN2Cc2ccccc2)O1)NCCc1ccccc1 | -1 | / | / | / | / | / | /
CC(C)=CCn1c2ccc(NC(=O)Nc3ccc(N(C)C)cc3)cc2c(=O)n1C | -8 | -1 | 4 | 3 | 24 | / | /
COc1ccc(/C=N/NC(=O)CNC(=O)COc2ccccc2)cc1 | / | 7 | 8 | -2 | 4 | / | /
C[C@H](CO)N1C[C@H](C)[C@H](CN(C)S(=O)(=O)c2cccs2)Oc2ccc(NC(=O)Cc3cn(C)c4ccccc34)cc2CC1=O | -4 | / | / | / | / | / | /
N#Cc1nc(-c2ccco2)oc1NCc1ccco1 | / | 3 | 13 | 40* | 2 | 172* | 176*
CN1CCSc2ccc(C(=O)NCc3cccc(Br)c3)cc21 | 1 | 18 | -2 | 66* | 9 | 51* | 35*
CCCCCC(=O)Nc1cccc(-c2nc3ncccc3o2)c1 | 0 | 1 | 8 | 41* | 4 | 72* | 61*
CC1=CC(c2ccccc2)n2ncnc2N1 (configuration not stated) | / | 2 | 8 | 5 | 12 | / | /
Nc1c(C(=O)Nc2nccs2)sc2nc(-c3cccs3)cc(C(F)(F)F)c12 | / | 2 | 10 | 42* | -5 | 39* | 28*
O=C(Cc1ccccc1)NNC(=O)Nc1ccc(Cl)c(Cl)c1 | 1 | 2 | -5 | 2 | -1 | / | /
COc1cc(C=Nc2ccccc2C(=O)Nc2ccccc2)cc(OC)c1OC | 0 | 5 | 6 | 51* | -6 | + | +
CC(C)CNC(=O)COc1ncnc2ccccc12 | / | 0 | 5 | 2 | -10 | / | /
COc1ccc(NC(=O)CN(C)C(=O)c2cc(-c3ccco3)nc3ccccc23)cc1 | 8 | -4 | 14 | 45* | 0 | + | +
N#Cc1c(-c2ccccc2)cc(-c2ccc(O)cc2)nc1N | 1 | 1 | 23 | 17 | 4 | / | /
Cc1cccn2c(=O)c3cc(C(=O)NCCc4ccccc4)sc3nc12 | 0 | -11 | 6 | 35* | 8 | 0 | 2
CC1CCCCN1Cc1c(O)ccc2c(=O)c(-c3ccc(Cl)cc3)coc12 (configuration not stated) | 1 | 1 | 9 | 52* | 6 | 123* | 103*
Clc1ccc(-c2nc3ccccc3[nH]2)cn1 | 5 | -3 | 3 | 72* | 3 | 97* | 84*
Cc1ccc(CNC(=O)c2cc3c(=O)n4ccccc4nc3n(Cc3ccco3)c2=N)cc1 | 2 | -8 | 22 | 63* | 8 | 54* | 48*
Nc1ccccc1C(=O)NCc1ccc(F)cc1 | 1 | -5 | 10 | 77* | -1 | / | +
C[C@@H]1CN([C@@H](C)CO)C(=O)c2cccc(NC(=O)C3CC3)c2O[C@H]1CN(C)S(=O)(=O)c1cn(C)cn1 | 1 | / | / | / | / | / | /
CCN(CC)CCNC(=O)c1cc2c(=O)n(C)c3ccccc3c2n1C | -8 | -2 | -1 | 28* | 3 | + | +
Cc1cccn2c(=O)c(/C=C(\C#N)S(=O)(=O)c3ccccc3)c(N3CCC(C(N)=O)CC3)nc12 | / | -20 | -4 | -6 | 23 | / | /
CCCn1nnnc1NCc1c(F)cccc1Cl | 1 | 5 | -2 | 68* | -1 | -7 | -6
CCCc1cc(=O)n2c(nc3ccccc32)[nH]1 | / | 1 | 14 | 47* | -6 | 4 | -5
SMILES | TcdB inh | PrPC surface inh | GDH-TPI counter-1 | FBA Mtb inh | Yp Topo-I inh | Mtb FBA inh conf | GDH-TPI counter-2 | others
O=C(O)c1cccc([N+](=O)[O-])c1C(=O)Nc1cccc2ccccc12 | 0 | 0 | 8 | 48* | -6 | 116* | 99*
C=C(C)Cn1c2ccc(NC(=S)NCc3ccccc3F)cc2c(=O)n1C | -1 | 0 | 0 | 36* | 1 | 148* | 106*
Cc1cc(N2CCN(C)CC2)nc2ccc(NC(=S)N3CCN(c4ccc(Cl)cc4)CC3)cc12 | 1 | -2 | 11 | 27* | -17 | 135* | 128*
S=c1[nH]ncn1/N=C/c1ccc(N2CCOCC2)cc1 | / | -1 | 28 | 1 | -10 | / | /
CN1CCc2c(sc3c2C(=O)NC(c2cccs2)N3)C1 (configuration not stated) | -1 | -1 | 15 | 26 | 6 | / | /
CCOc1ccc(/C=N/Nc2nc(N3CCCC3)nc(N3CCCC3)n2)cc1OC | 1 | -3 | 26 | 0 | 6 | / | /
COCC(=O)N(C)C[C@@H]1Oc2ncc(C#CCC3CCCC3)cc2C(=O)N([C@@H](C)CO)C[C@H]1C | 0 | / | / | / | / | / | /
COc1ccc(OCCSCc2nnc(NC(=O)Nc3ccc(Cl)cc3)s2)cc1 | 1 | 7 | -1 | 29* | -1 | 10 | -5
Cc1cc(N/N=C/c2c[nH]c3ccccc23)c2ccccc2n1 | 0 | 0 | 3 | 3 | -2 | / | /
COc1cccc(S(=O)(=O)Nc2ccc3c(c2)C(=O)N(C)C[C@H](OC)[C@@H](C)CN(Cc2ccccc2F)[C@@H](C)CO3)c1 | 0 | / | / | / | / | / | /
COc1cccc2[nH]c3c(N4CCCCC4)ncnc3c12 | / | -1 | 11 | 15 | -1 | / | /
Nc1c(S(=O)(=O)c2ccccc2)c2nc3ccccc3nc2n1CCN1CCOCC1 | -2 | -7 | 15 | 47* | 7 | 70* | 55*
Cc1ccc2c(c1)COc1c3ccc(C(=O)N[C@@H](C)CO)cc3nn1-2 | 1 | -25 | 21 | 34* | 2 | + | +
CO[C@@H]1CN(C)C(=O)c2cc(NC(=O)c3cnccn3)ccc2OC[C@@H](C)NC[C@@H]1C | 0 | / | / | / | / | / | /
C[C@@H](NC(=O)C[C@H]1C=C[C@@H](NC(=O)C2CCOCC2)[C@@H](CO)O1)c1ccccc1 | 1 | / | / | / | / | / | /
CCCCC(=O)Nc1nnc(/C=C/c2ccc(OC)cc2)s1 | / | / | 9 | 3 | -4 | / | /
COc1cc2cc(Oc3ccc4ccc(=O)oc4c3)c(=O)oc2cc1O[C@@H]1O[C@H](CO)[C@@H](O)[C@H](O)[C@H]1O | / | -5 | 19 | 16 | 5 | / | /
Cc1ccc2nc(-c3ccc(C#N)cc3)c(Cc3cccc(Cl)c3)n2c1 | -3 | 2 | / | 41* | / | 35* | 35*
O=C(C1CCOCC1)N1CC(=O)N2[C@H](C1)[C@H](c1ccc(C#CCc3ccccc3)cc1)[C@@H]2CO | 1 | / | / | / | / | / | /

Assay outcomes from PubChem BioAssay.
